# Measurements reported in PubChem BioAssay (Tox21).
# Where “and” joins values, the source holds several entries; their conditions need not be identical. Equal values may be shown once. Results filed as inconclusive are left out. Where a call stands in place of a potency, no number is given. More than one record can exist for a structure, and the calls need not agree. Calls of active or inactive are those of the source. Calls follow the shape of the dose curve; as a rule, active = well fitted curve in the direction sought with a large enough effect in the repeat runs; inconclusive = weak or mixed curves; inactive = no such curve, though single readings can be large; an effect the other way counts as inactive or inconclusive.
# Experiments:
# [1] = A CellTox Green Cytotoxicity Assay to monitor cytotoxicity in HepG2 cells - 0 hour (AID 1224882); also: nearly all actives have a fitted effect of over 35% in size
# In short: (§1)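 Nonlytic assay: viable cells exclude the dye, so fluorescence scales with cell death. HepG2 at 600 cells/well, compounds added after 5 h, signal read across 40 h.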
# [2] = A CellTox Green Cytotoxicity Assay to monitor cytotoxicity in HepG2 cells - 32 hour (AID 1224883); also: nearly all actives have a fitted effect of over 50% in size; also: potency is read from the fitted curve at half-maximal effect
# In short: as §1
# [3] = A CellTox Green Cytotoxicity Assay to monitor cytotoxicity in HEK293 cells - 8 hour (AID 1224884); also: nearly all actives have a fitted effect of over 35% in size
# In short: (§2)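 Seeding of HEK293 cells together with cytotoxicity dye preceded a 5 h incubation at 37 C/5% CO2. Test compounds in DMSO were then added and fluorescence monitored across 40 h.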
# [4] = qHTS RealTime-Glo MT Cell Viability Assay in HepG2 cells - 16 hour (AID 1224885); also: nearly all actives have a fitted effect of over 50% in size
# In short: (§3)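 Tox21 10K library screened in qHTS format on HepG2 cells carrying RealTime-Glo reagents. Compounds were added after a 5 h preincubation, and the luminescent signal from continuous culture was measured repeatedly during 40 h treatment.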
# [5] = qHTS RealTime-Glo MT Cell Viability Assay in HEK293 cells - 24 hour (AID 1224886); also: nearly all actives have a fitted effect of over 50% in size; also: potency is read from the fitted curve at half-maximal effect; as to activity change, negative = cytotoxicity: top concentration of the series differs between compounds
# In short: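 Luminescence generated by NanoLuc from substrate produced by living HEK293 cells served as the viability signal. Each value reflects the reading at its stated time point during continuous 40 h compound exposure at 37 C.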
# [6] = qHTS RealTime-Glo MT Cell Viability Assay in HEK293 cells - 8 hour (AID 1224887); also: nearly all actives have a fitted effect of over 50% in size; also: potency is read from the fitted curve at half-maximal effect; as to activity change, negative = cytotoxicity: top concentration of the series differs between compounds
# In short: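 Tox21 screen in HEK293 using RealTime-Glo MT chemistry, with cells and reagent co-dispensed. Luminescence proportional to viable cell number was captured at intervals during 40 h compound exposure at 37 C.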
# [7] = A CellTox Green Cytotoxicity Assay to monitor cytotoxicity in HEK293 cells - 16 hour (AID 1224888); also: nearly all actives have a fitted effect of over 35% in size
# In short: as §2
# [8] = qHTS RealTime-Glo MT Cell Viability Assay in HepG2 cells - 0 hour (AID 1224889); also: nearly all actives have a fitted effect of over 50% in size
# In short: as §3
# [9] = A CellTox Green Cytotoxicity Assay to monitor cytotoxicity in HepG2 cells - 8 hour (AID 1224890); also: nearly all actives have a fitted effect of over 45% in size; also: potency is read from the fitted curve at half-maximal effect
# In short: as §1
# [10] = qHTS assay to identify small molecule antagonists of the estrogen receptor alpha (ER-alpha) signaling pathway using the BG1 cell line in the presence of 0.1 nM 17-beta-estradiol - cell viability counter screen (AID 1259241); also: nearly all actives have a fitted effect of over 40% in size
# In short: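 VM7Luc4E2, 4,000 cells/well, phenol red-free medium + 10% charcoal-stripped FBS; 24 hr plating; cpd + 0.1 nM E2 final, 22 hr 37C/5% CO2; CellTiter-Fluor 30 min, fluorescence.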
structure (smiles),measurement,setting,value
CN1[C@@H]2CC[C@H]1CC(OC(=O)C(CO)c1ccccc1)C2 (stereo not given in full),Potency,[1],inactive
same,Potency,[2],inactive
same,Potency,[3],inactive
same,Potency,[4],inactive
same,Potency,[5],inactive
same,Potency,[6],inactive
same,Potency,[7],inactive
same,Potency,[8],inactive
same,Potency,[9],inactive
Cn1cccc1,Potency,[1],inactive
same,Potency,[2],inactive
same,Potency,[3],inactive
same,Potency,[4],inactive
same,Potency,[5],inactive
same,Potency,[6],inactive
same,Potency,[7],inactive
same,Potency,[8],inactive
same,Potency,[9],inactive
same,Potency,[10],inactive
Cn1cnc2ncnc(N)c21,Potency,[1],inactive
same,Potency,[2],inactive
same,Potency,[3],inactive
same,Potency,[4],inactive
same,Potency,[5],inactive
same,Potency,[6],inactive
same,Potency,[7],inactive
same,Potency,[8],inactive
same,Potency,[9],inactive
O=C(O)CCn1c2c(c3ccccc31)C[C@H](NS(=O)(=O)c1ccc(F)cc1)CC2,Potency,[1],inactive
same,Potency,[2],inactive
same,Potency,[3],inactive
same,Potency,[4],inactive
same,Potency,[5],inactive
same,Potency,[6],inactive
same,Potency,[7],inactive
CC(=O)C=O,Potency,[1],inactive
same,Potency,[2],inactive
same,Potency,[3],inactive
same,Potency,[4],inactive
same,Potency,[5],inactive
same,Potency,[6],inactive
same,Potency,[7],inactive
same,Potency,[8],inactive
same,Potency,[9],inactive
same,Potency,[10],inactive
C=CCCCCCCC=C,Potency,[1],inactive
same,Potency,[2],inactive
same,Potency,[3],inactive
same,Potency,[4],inactive
same,Potency,[5],inactive
same,Potency,[6],inactive
same,Potency,[7],inactive
same,Potency,[8],inactive
same,Potency,[9],inactive
same,Potency,[10],inactive
CC(=O)Oc1ccc(C2(c3ccc(OC(C)=O)cc3)C(=O)Nc3ccccc32)cc1,Potency,[1],inactive
same,Potency,[2],inactive
same,Potency,[3],inactive
same,Potency,[4],inactive
same,Potency,[5],inactive
same,Potency,[6],inactive
same,Potency,[7],inactive
O=c1cccc[nH]1,Potency,[1],inactive
same,Potency,[2],inactive
same,Potency,[3],inactive
same,Potency,[4],inactive
same,Potency,[5],inactive
same,Potency,[6],inactive
same,Potency,[7],inactive
same,Potency,[8],inactive
same,Potency,[9],inactive
same,Potency,[10],inactive
C=CC(=C)CCC=C(C)C,Potency,[1],inactive
same,Potency,[2],inactive
same,Potency,[3],inactive
same,Potency,[4],inactive
same,Potency,[5],inactive
same,Potency,[6],inactive
same,Potency,[7],inactive
same,Potency,[8],inactive
same,Potency,[9],inactive
same,Potency,[10],inactive
Clc1ccc(C(c2ccccc2Cl)C(Cl)Cl)cc1 (stereo not given),Potency,[1],inactive
same,Potency,[2],inactive
same,Potency,[3],inactive
same,Potency,[4],inactive
same,Potency,[5],38.9 µM (active) and inactive
same,Potency,[6],inactive
same,Potency,[7],inactive
same,Potency,[8],inactive
same,Potency,[9],inactive
same,Potency,[10],inactive
CCCCCCCC/C=C/CCCOC(C)=O,Potency,[1],inactive
same,Potency,[2],inactive
same,Potency,[3],inactive
same,Potency,[4],inactive
same,Potency,[5],inactive
same,Potency,[6],inactive
same,Potency,[7],inactive
same,Potency,[8],inactive
same,Potency,[9],inactive
CCCCCCCC(C)=O,Potency,[1],inactive
same,Potency,[2],inactive
same,Potency,[3],inactive
same,Potency,[4],inactive
same,Potency,[5],inactive
same,Potency,[6],inactive
same,Potency,[7],inactive
same,Potency,[8],inactive
same,Potency,[9],inactive
COC(=O)NCCC[Si](OC)(OC)OC,Potency,[1],inactive
same,Potency,[2],inactive
same,Potency,[3],inactive
same,Potency,[4],inactive
same,Potency,[5],inactive
same,Potency,[6],inactive
same,Potency,[7],inactive
same,Potency,[8],inactive
same,Potency,[9],inactive
same,Potency,[10],inactive
CCc1cccc(CC)c1N(COC)C(=O)CS(=O)(=O)O,Potency,[1],inactive
same,Potency,[2],inactive
same,Potency,[3],inactive
same,Potency,[4],inactive
same,Potency,[5],inactive
same,Potency,[6],inactive
same,Potency,[7],inactive
same,Potency,[8],inactive
same,Potency,[9],inactive
CCc1cccc(CC)c1NC(=O)C(=O)O,Potency,[1],inactive
same,Potency,[2],inactive
same,Potency,[3],inactive
same,Potency,[4],inactive
same,Potency,[5],inactive
same,Potency,[6],inactive
same,Potency,[7],inactive
same,Potency,[8],inactive
same,Potency,[9],inactive
same,Potency,[10],inactive
OCCC(O)CO (stereo not given),Potency,[1],inactive
same,Potency,[2],inactive
same,Potency,[3],inactive
same,Potency,[4],inactive
same,Potency,[5],inactive
same,Potency,[6],inactive
same,Potency,[7],inactive
same,Potency,[8],inactive
same,Potency,[9],inactive
same,Potency,[10],inactive
Clc1cccnc1,Potency,[1],inactive
same,Potency,[2],inactive
same,Potency,[3],inactive
same,Potency,[4],inactive
same,Potency,[5],inactive
same,Potency,[6],inactive
same,Potency,[7],inactive
same,Potency,[8],inactive
same,Potency,[9],inactive
same,Potency,[10],inactive
Cc1occc1SSc1ccoc1C,Potency,[1],inactive
same,Potency,[2],54.9 µM (active)
same,Potency,[3],inactive
same,Potency,[4],inactive
same,Potency,[5],inactive
same,Potency,[6],inactive
same,Potency,[7],inactive
same,Potency,[8],inactive
COC(=O)CC(C)CCC=C(C)C (stereo not given),Potency,[1],inactive
same,Potency,[2],inactive
same,Potency,[3],inactive
same,Potency,[4],inactive
same,Potency,[5],inactive
same,Potency,[6],inactive
same,Potency,[7],inactive
same,Potency,[8],inactive
CCCCCCCOC(=O)c1ccc(O)cc1,Potency,[1],inactive
same,Potency,[2],24.5 µM (active)
same,Potency,[3],inactive
same,Potency,[4],inactive
same,Potency,[5],24.6 µM (active) and 21.9 µM (active)
same,Potency,[6],21.9 µM (active)
same,Potency,[7],inactive
same,Potency,[8],inactive
same,Potency,[9],inactive and 38.9 µM (active)
same,Potency,[10],inactive
O=S(O)O,cytotoxicity,[1],-14.5% [at 15.8 µM] (inactive)
same,cytotoxicity increase,[2],-11% [at 15.8 µM] (inactive)
same,cytotoxicity increase,[3],0.551% [at 15.8 µM] (inactive)
same,"activity change, negative = cytotoxic",[4],2.97% [at 15.8 µM] (inactive)
same,"activity change, negative = cytotoxicity",[5],11.2% [at 15.8 µM] (inactive)
same,"activity change, negative = cytotoxicity",[6],3.5% [at 15.8 µM] (inactive)
same,activity change,[7],"1.02% [at 15.8 µM, stronger effect = higher value] (inactive)"
same,"activity change, negative = cytotoxicity",[8],-7.74% [at 15.8 µM] (inactive)
same,cytotoxicity increase,[9],-4.46% [at 15.8 µM] (inactive)
same,"activity change, negative = cytotoxicity",[10],0.521% [at 19 µM] (inactive)
